Some test systems named below: DU-145 prostate; K-562 leukemia; MALME-3M melanoma; MDA-MB-231 breast; RXF 393 renal; SF-268 CNS; SF-295 CNS; SF-539 CNS; UACC-257 melanoma; M14 melanoma.
Assay in all cases: NCI-60 one-dose screen, 48 h (100 = growth as untreated, 0 = no growth, -100 = all killed)
Holding throughout (details): 10 µM unless noted

We go through 13 compounds from PubChem BioAssay (NCI).

About 83,000 compounds went through this panel and 20% of them were active in at least one assay; those are over-represented in the sample as a whole.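 Single-concentration screen, 48 h exposure, 96-well plates. Endpoint: percent growth. Below 10 = active.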 Values without a mark were called inactive. Calls of active or inactive are those of the source.

For the compound `Cc1ccc(/C=C2\CN(C(=O)OC(C)(C)C)C/C(=C\c3ccc(C)cc3)C2=O)cc1`, the growth with DU-145 prostate was 38.7%; with K-562 leukemia, 3.47% (active); in the experiment on MALME-3M melanoma, 83.5%; in the experiment on MDA-MB-231 breast, 88.3%; in the experiment with RXF 393 renal, 99.4%; in the experiment on SF-268 CNS, 49.1%. For the same compound, the growth is 89.9% with SF-295 CNS, 90.4% in the experiment with SF-539 CNS, 79.4% in the experiment with UACC-257 melanoma and 43% in the experiment with M14 melanoma.
As for `CC(O)c1cnc(/C=C2\SC(=S)N(Cc3ccccc3)C2=O)s1` (stereo not given), the growth in the experiment on DU-145 prostate is 53.2%; with K-562 leukemia it was 18%; in the experiment on MALME-3M melanoma, 90.8%; in the experiment with MDA-MB-231 breast, 84.9%; in the experiment on RXF 393 renal, 73.6%; in the experiment with SF-268 CNS, 84.3%. The growth in the experiment on SF-295 CNS is 102%; with SF-539 CNS it was 91.9%; in the experiment with UACC-257 melanoma, 72.8%; with M14 melanoma, 66.5%.
For `CC/C(=C(/c1ccc(Cl)cc1)c1ccc(OCCN2CCCC2)cc1)c1ccc(OC)cc1`, the growth in the experiment with DU-145 prostate was 86.3%; in the experiment on K-562 leukemia, 5% (active); in the experiment with MALME-3M melanoma, 79.8%; in the experiment with MDA-MB-231 breast, 80.2%; in the experiment on RXF 393 renal it was 67%; in the experiment on SF-268 CNS it was 87.1%. In addition, the growth was 66% in the experiment on SF-295 CNS, 82.6% in the experiment with SF-539 CNS, 74.8% with UACC-257 melanoma and 50.3% in the experiment on M14 melanoma.
Turning to `Oc1c(Cl)cc(Cl)c2ccc(Cn3cc(-c4cc(F)cc(F)c4)nn3)nc12`, the growth with DU-145 prostate is 58.5%; in the experiment on K-562 leukemia, 7.96% (active); in the experiment with MALME-3M melanoma it was 37.2%; with MDA-MB-231 breast, 97.9%; in the experiment on RXF 393 renal, 25.6%; with SF-268 CNS it was 97.2%. Moreover, the growth in the experiment on SF-295 CNS is 100%; in the experiment on SF-539 CNS it was 65.8%; in the experiment on UACC-257 melanoma, 60.4%; with M14 melanoma it was 61.5%.
Regarding `CC(=O)n1nc(C(=O)OC(C)C)c2cc(C)c(C)cc21`, the growth in the experiment with DU-145 prostate is 105%; with K-562 leukemia, 91.1%; in the experiment with MALME-3M melanoma, 95%; with MDA-MB-231 breast, 102%; in the experiment with RXF 393 renal, 118%; in the experiment with SF-268 CNS, 102%. For the same compound, the growth was 89.8% in the experiment with SF-295 CNS, 107% in the experiment on SF-539 CNS, 92.3% in the experiment with UACC-257 melanoma and 93.7% with M14 melanoma.
As to `C=CCc1c2c(c(OC)c3ccoc13)C(=O)/C(=C/c1ccccc1OC)O2`, the growth is 35% with DU-145 prostate; 49.5% in the experiment on K-562 leukemia; 88.8% with MALME-3M melanoma; 50.9% with MDA-MB-231 breast; 24.8% in the experiment on RXF 393 renal; 60.4% in the experiment with SF-268 CNS. In addition, the growth was 60.1% in the experiment with SF-295 CNS, 94.7% in the experiment with SF-539 CNS, 63.7% in the experiment on UACC-257 melanoma and 64.2% in the experiment with M14 melanoma.
For `O=C(Cn1c(=O)sc2nc3ccccc3nc21)Nc1ncc(Cc2cccc(Cl)c2Cl)s1`, the growth is 112% in the experiment on DU-145 prostate; 102% in the experiment on K-562 leukemia; 117% in the experiment with MALME-3M melanoma; 90.6% in the experiment on MDA-MB-231 breast; 109% with RXF 393 renal; 94.4% in the experiment on SF-268 CNS. The growth with SF-295 CNS is 102%; with SF-539 CNS it was 98.7%; in the experiment with UACC-257 melanoma, 107%; in the experiment with M14 melanoma it was 100%.
Regarding `O=C(Cn1cc(CN2C(=O)c3ccccc3S2(=O)=O)nn1)Nc1nc2ccccc2s1`, the growth in the experiment on DU-145 prostate was 108%; with K-562 leukemia, 101%; in the experiment on MALME-3M melanoma, 95%; in the experiment with MDA-MB-231 breast, 108%; in the experiment with RXF 393 renal, 117%; with SF-268 CNS, 97.3%. For the same compound, the growth with SF-295 CNS was 101%; with SF-539 CNS, 98.4%; with UACC-257 melanoma it was 101%; in the experiment on M14 melanoma it was 103%.
`Cc1ccc2c3c(c(=O)[nH]c2c1)C1(C(C#N)=C(N)O3)c2cc(Br)ccc2-c2ccc(Br)cc21`: the growth is -7.81% (active) in the experiment with DU-145 prostate; 18.8% with K-562 leukemia; -47.9% (active) in the experiment with MALME-3M melanoma; -33.9% (active) in the experiment on MDA-MB-231 breast; -63.6% (active) in the experiment on RXF 393 renal; -26.9% (active) in the experiment on SF-268 CNS. Also, the growth is -68.7% (active) with SF-295 CNS, -51% (active) in the experiment with SF-539 CNS, 71.2% in the experiment with UACC-257 melanoma and 50.6% in the experiment with M14 melanoma.
Regarding `COC(=O)CCC(=O)C(=O)OC`, the growth with DU-145 prostate was 10.6% [10 mM]; in the experiment on K-562 leukemia, 7.9% [10 mM] (active); in the experiment with MALME-3M melanoma, 42.4% [10 mM]; in the experiment with MDA-MB-231 breast, 35.5% [10 mM]; with RXF 393 renal it was -8.87% [10 mM] (active); with SF-268 CNS it was -10.3% [10 mM] (active). The growth with SF-295 CNS is 30.2% [10 mM]; in the experiment on SF-539 CNS, 4.1% [10 mM] (active); with UACC-257 melanoma it was -15.1% [10 mM] (active); in the experiment with M14 melanoma, 7.27% [10 mM] (active).
In the case of `CCOC(=O)c1c(C)c2c(n1C)CSc1cc(C(=O)c3ccccc3)c(=O)[nH]c1-2`, the growth is 100% [100 µM] in the experiment on DU-145 prostate; 102% [100 µM] in the experiment with K-562 leukemia; 90.8% [100 µM] with MALME-3M melanoma; 87.1% [100 µM] in the experiment with MDA-MB-231 breast; 134% [100 µM] with RXF 393 renal; 90.8% [100 µM] in the experiment with SF-268 CNS. Further, the growth was 103% [100 µM] in the experiment with SF-295 CNS, 94.7% [100 µM] in the experiment on SF-539 CNS, 120% [100 µM] in the experiment on UACC-257 melanoma and 108% [100 µM] with M14 melanoma.
In the case of `CCOC(=O)c1[nH]c(=O)c2c(C)nc(-c3ccccc3)cc2c1O`, the growth is 112% in the experiment with DU-145 prostate; 110% with K-562 leukemia; 136% with MALME-3M melanoma; 78.8% in the experiment on MDA-MB-231 breast; 112% in the experiment on RXF 393 renal; 106% in the experiment on SF-268 CNS. Also, the growth is 110% in the experiment on SF-295 CNS, 106% in the experiment with SF-539 CNS, 106% with UACC-257 melanoma and 104% in the experiment with M14 melanoma.
Regarding `S=C1CCSC(=S)N1CCCN1C(=S)CCSC1=S`, the growth in the experiment on DU-145 prostate is 73.3%; in the experiment on K-562 leukemia, 29.4%; in the experiment with MALME-3M melanoma, 74.2%; in the experiment with MDA-MB-231 breast it was 75.3%; with RXF 393 renal, 57.9%; in the experiment on SF-268 CNS, 87.2%. In addition, the growth in the experiment on SF-295 CNS is 105%; in the experiment on SF-539 CNS, 71.6%; with UACC-257 melanoma it was 89%; in the experiment with M14 melanoma, 83.1%.
